Laboratory results reported in PubChem BioAssay AID1159580 (chemical genetic matrix, 2015).
In all, about 5,500 compounds went through this assay and about 2,000 (36%) were called active. Inconclusive results (about 18%) are left out. Rule as the data show it: active = normalized growth mostly below about 0.91 (no sharp cut-off); inconclusive = no clear call, values can overlap the other calls; inactive = mostly above about 0.92. The list shows a part of the results.

Test: chemical genetic growth profiling, strain panel (AID 1159580);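 also: tested at 20 µM; growth read once vehicle control cultures reached saturation at 30 °C; 1 = growth at the plate median or of vehicle wells; lower values mean less growth of the strain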
Conditions: S. cerevisiae deletion strains, growth OD
[1] = locus YDL101C, strain DUN1, stronger effect = lower value
[2] = locus YHR030C, strain SLT2, stronger effect = lower value
[3] = locus YAL013W, strain DEP1, stronger effect = lower value
[4] = locus YDR150W, strain NUM1, stronger effect = lower value
[5] = locus YEL061C, strain CIN8, stronger effect = lower value
[6] = locus YGR078C, strain PAC10, stronger effect = lower value
[7] = locus YHR087W, strain rtc3, stronger effect = lower value
[8] = locus YJR043C, strain POL32, stronger effect = lower value
[9] = locus YJR075W, strain HOC1, stronger effect = lower value
[10] = locus YLR039C, strain RIC1, stronger effect = lower value
[11] = locus YLR058C, strain SHM2 (second series), stronger effect = lower value
[12] = locus YLR085C, strain ARP6, stronger effect = lower value
[13] = locus YLR262C, strain YPT6, stronger effect = lower value
[14] = locus YML094W, strain GIM5, stronger effect = lower value
[15] = locus YMR219W, strain ESC1, stronger effect = lower value
[16] = locus YMR263W, strain SAP30, stronger effect = lower value
[17] = locus YMR307W, strain GAS1, stronger effect = lower value
[18] = locus YNL153C, strain GIM3, stronger effect = lower value
[19] = locus YNL298W, strain CLA4 (second series), stronger effect = lower value
[20] = locus YNL322C, strain KRE1, stronger effect = lower value
[21] = locus YNR030W, strain Alg12, stronger effect = lower value
[22] = locus YPL055C, strain LGE1, stronger effect = lower value
[23] = locus YPL241C, strain CIN2, stronger effect = lower value
[24] = locus YPR135W, strain CTF4, stronger effect = lower value

Measured: normalized growth

OC(COCc1ccccc1)Cn1c2ccccc2c2ccccc21 (stereo unspecified)
active: [2] 0.632 | locus YLR113W, strain HOG1, stronger effect = lower value 0.769 | locus YPL256C, strain CLN2, stronger effect = lower value 0.792
inactive: locus YAR019C, strain CDC15, stronger effect = lower value 0.951 | locus YBL105C, strain PKC1, stronger effect = lower value 0.95 | locus YBR135W, strain CKS1, stronger effect = lower value 0.951 | locus YBR136W, strain MEC1, stronger effect = lower value 0.952 | locus YBR160W, strain CDC28, stronger effect = lower value 0.955 | locus YDL017W, strain CDC7, stronger effect = lower value 0.953 | locus YDL028C, strain MPS1, stronger effect = lower value 0.951 | [1] 0.98 | locus YDL108W, strain KIN28, stronger effect = lower value 0.952 | locus YDL132W, strain cdc53, stronger effect = lower value 0.952 | locus YDL214C, strain PRR2, stronger effect = lower value 0.903 | locus YDR052C, strain DBF4, stronger effect = lower value 0.965 | locus YDR054C, strain cdc34, stronger effect = lower value 0.939 | locus YDR226W, strain ADK1, stronger effect = lower value 0.965 | locus YDR477W, strain SNF1, stronger effect = lower value 0.888 | locus YER123W, strain YCK3, stronger effect = lower value 0.888 | locus YER133W, strain GLC7, stronger effect = lower value 0.876 | locus YFL009W, strain cdc4, stronger effect = lower value 0.964 | locus YFL029C, strain CAK1, stronger effect = lower value 0.947 | locus YFR003C, strain YPI1, stronger effect = lower value 0.947 | locus YFR019W, strain FAB1, stronger effect = lower value 0.954 | locus YFR028C, strain CDC14, stronger effect = lower value 0.96 | locus YGR040W, strain KSS1, stronger effect = lower value 0.888 | locus YGR052W, strain FMP48, stronger effect = lower value 0.874 | locus YGR092W, strain DBF2, stronger effect = lower value 0.838 | locus YHR079C, strain IRE1, stronger effect = lower value 0.729 | locus YHR082C, strain KSP1, stronger effect = lower value 0.91 | locus YHR205W, strain SCH9, stronger effect = lower value 0.936 | locus YIL147C, strain SLN1, stronger effect = lower value 0.953 | locus YJL095W, strain BCK1, stronger effect = lower value 0.866 | locus YJL128C, strain PBS2, stronger effect = lower value 0.917 | locus YJL157C, strain FAR1, stronger effect = lower value 0.882 | locus YJR016C, strain ILV3, stronger effect = lower value 0.953 | locus YJR066W, strain TOR1 (second series), stronger effect = lower value 0.917 | locus YJR066W, strain TOR1, stronger effect = lower value 0.886 | locus YKL048C, strain ELM1, stronger effect = lower value 0.973 | locus YKL067W, strain YNK1, stronger effect = lower value 0.905 | locus YKL101W, strain HSL1, stronger effect = lower value 0.891 | locus YKL193C, strain SDS22, stronger effect = lower value 0.953 | locus YKL203C, strain TOR2, stronger effect = lower value 0.877 | locus YLR133W, strain CKI1, stronger effect = lower value 0.893 | locus YLR403W, strain SFP1, stronger effect = lower value 0.907 | locus YML070W, strain DAK1, stronger effect = lower value 0.876 | locus YMR001C, strain CDC5, stronger effect = lower value 0.944 | locus YMR205C, strain PFK2 (second series), stronger effect = lower value 0.939 | locus YMR277W, strain FCP1, stronger effect = lower value 0.955 | locus YNL006W, strain LST8, stronger effect = lower value 0.946 | locus YNL020C, strain ARK1, stronger effect = lower value 0.881 | locus YNL161W, strain CBK1, stronger effect = lower value 0.947 | locus YNL183C, strain NPR1, stronger effect = lower value 0.885 | locus YNL207W, strain RIO2, stronger effect = lower value 0.946 | locus YNL222W, strain SSU72, stronger effect = lower value 0.958 | locus YNL307C, strain MCK1 (second series), stronger effect = lower value 0.885 | locus YOL078W, strain AVO1, stronger effect = lower value 0.959 | locus YOL136C, strain PFK27, stronger effect = lower value 0.898 | locus YOR061W, strain CKA2, stronger effect = lower value 0.924 | locus YOR119C, strain RIO1, stronger effect = lower value 0.933 | locus YOR231W, strain MKK1, stronger effect = lower value 0.837 | locus YOR329C, strain SCD5, stronger effect = lower value 0.952 | locus YPL031C, strain PHO85, stronger effect = lower value 0.845 | locus YPL204W, strain HRR25, stronger effect = lower value 0.791 | locus YPL209C, strain IPL1, stronger effect = lower value 0.955 | locus YPR025C, strain CCL1, stronger effect = lower value 0.953 | locus YPR106W, strain ISR1, stronger effect = lower value 0.95 | locus YPR111W, strain DBF20, stronger effect = lower value 0.933 | strain NNK1, stronger effect = lower value 0.932 | strain TSCII, stronger effect = lower value 0.945

O=C(O)c1oc(C(=O)O)c(OCc2ccccc2)c1OCc1ccccc1
inactive: [3] 1.01 | locus YBR229C, strain ROT2, stronger effect = lower value 1.02 | locus YCL061C, strain MRC1, stronger effect = lower value 0.984 | [1] 0.973 | locus YDL134C, strain PPH21, stronger effect = lower value 0.998 | [4] 0.973 | [5] 1.01 | [6] 0.976 | [2] 0.963 | [7] 1.03 | [8] 0.965 | [9] 0.988 | [10] 0.993 | [11] 1.02 | [12] 1.01 | [13] 0.981 | [14] 1.03 | [15] 0.997 | [16] 0.997 | [17] 1.03 | [18] 0.988 | [19] 0.986 | [20] 0.963 | [21] 0.998 | [22] 1.07 | [23] 1.01 | [24] 1

OCC(O)Cn1c2ccccc2c2ccccc21 (stereo unspecified)
inactive: [3] 1.01 | [1] 1.04 | [4] 1.03 | [5] 0.986 | [6] 1.02 | locus YGR229C, strain SMI1, stronger effect = lower value 0.994 | [2] 1.07 | [7] 0.953 | locus YJL187C, strain SWE1, stronger effect = lower value 1 | [8] 0.987 | [9] 1.01 | [10] 0.982 | [11] 0.988 | [12] 0.97 | [13] 0.959 | [14] 0.975 | [15] 0.986 | [16] 1.01 | [18] 1.02 | [19] 0.984 | [20] 0.999 | [21] 0.977 | locus YOL006C, strain TOP1, stronger effect = lower value 1 | [22] 0.932 | [23] 0.985 | [24] 1.02

CCCN(CC1CC1)c1nc(C)nc(Nc2c(Cl)cc(Cl)cc2Cl)c1Cl
active: locus YNL197C, strain WHI3, stronger effect = lower value 1.13 [resistant] | locus YOR083W, strain WHI5 (second series), stronger effect = lower value 1.18 [resistant]
inactive: [3] 1.02 | locus YAL040C, strain CLN3, stronger effect = lower value 1.06 | locus YCL061C, strain MRC1 (second series), stronger effect = lower value 1 | [4] 1.01 | locus YDR363W, strain ESC2, stronger effect = lower value 0.999 | locus YER002W, strain NOP16, stronger effect = lower value 1.05 | [9] 1.01 | [16] 1.01 | [17] 1 | [18] 1.06 | locus YNL224C, strain SQS1, stronger effect = lower value 1.05
